The record followed here is PubChem BioAssay AID720511 (Broad Institute, 2013).

SMILES strings stand for the structures. Out of some 350,000 compounds screened, about 1,300 (0.37%) were called active. The list comes from a sample in which actives are over-represented; it also holds similar structures and randomly drawn compounds. Values without a mark were called inactive.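 How the source made its calls: active means mean added fluorescence quench of at least 8% versus neutral control, with both replicates also reaching 8%; inconclusive means only one of the mean or replicate conditions met; inactive means mean below 8% and not both replicates reaching 8%.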

This assay in a line: F508del CFTR correction, initial screen, CFBE line, single point (AID 720511).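 Further: cells transiently co-express mutant CFTR-F508del with the halide-sensitive YFP; corrector assay measuring rescue of mutant channel to the surface after 24 h compound exposure.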 Particulars: CFBE cells, YFP halide quenching, at 7.58 µM, hits give high values, % fluorescence drop versus neutral controls, stimulated with forskolin plus potentiator P3.
With `Cc1ccc(S(=O)(=O)Nc2ccc3c(c2)C(=O)N([C@@H](C)CO)C[C@@H](C)[C@H](CN(C)Cc2ccncc2)O3)cc1`, the activity (quench increase) was -0.494%.

As to `C[C@@H]1CCCCO[C@H](CN(C)Cc2ccc(Cl)c(Cl)c2)[C@@H](C)CN([C@@H](C)CO)C(=O)c2cc(NC(=O)Nc3ccccc3)ccc2O1`, the activity (quench increase) was 0.025%.

As to `Cc1ccc(C(=O)OCC(=O)N2CC(C)CC(C)C2)cc1S(=O)(=O)N1CCCCC1` (stereo not drawn), the activity (quench increase) is 0.347%.

With `COc1ccc(CNC(=O)COC(=O)c2ccc(C)c(S(=O)(=O)N3CCOCC3)c2)cc1OC`, the activity (quench increase) was -3.23%.

In the case of `Cc1ccc(C(=O)OCC(=O)NCc2cc(C)c(O)c(C)c2)cc1S(=O)(=O)N1CCCCC1`, the activity (quench increase) is 9.62% (active).

With `Cc1cc(Nc2ccc(Br)cc2)nc2ccccc12`, the activity (quench increase) was 10.3% (active).

In the case of `Cc1cc(C)c(C#N)c(Nc2cccc(Br)c2)n1`, the activity (quench increase) is -5.44%.

As for `C[C@H]1CN([C@@H](C)CO)C(=O)c2ccccc2-c2ccccc2CO[C@@H]1CN(C)C(=O)CCN(C)C`, the activity (quench increase) was -0.09%.

Turning to `O=C(Nc1ccc(F)cc1)N[C@H]1CC[C@H](CCn2cc(C3(O)CCCC3)nn2)O[C@@H]1CO`, the activity (quench increase) is 0.048%.

Regarding `CC(C)c1cc(C(=O)NC2CCCCCC2)c2ccccc2n1`, the activity (quench increase) was 0.503%.

As to `O=C(NNC(=O)C(O)c1ccccc1)NC1CCCCC1` (stereo not drawn), the activity (quench increase) is -1.37%.

`Cc1nc(/N=C(\N)NC(=O)NC2CCCCC2)nc2ccccc12`: the activity (quench increase) is 12.3% (active).

On to `CNC[C@H]1OCCCC[C@@H](C)Oc2ccc(NC(=O)Cc3ccccc3)cc2C(=O)N([C@H](C)CO)C[C@@H]1C`, for which the activity (quench increase) is -0.325%.

Regarding `CCCNC(=O)N(C)C[C@@H]1Oc2ncc(-c3cccc(C#N)c3)cc2C(=O)N([C@@H](C)CO)C[C@@H]1C`, the activity (quench increase) is 0.957%.

For the molecule `O=C(c1cnccn1)N1CC[C@@H]2[C@H](CO)Nc3ccc(-c4cccc(F)c4)cc3[C@@H]21`, the activity (quench increase) is 2.08%.

As for `CCNC(=O)C1CCCN(C(=O)c2ccc(OC)cc2OC)CC1` (stereo not drawn), the activity (quench increase) was -1.31%.

For `CCOC(=O)C1CCCN(C(=O)c2ccc(C)c(F)c2)CC1` (stereo not drawn), the activity (quench increase) was 0.23%.

Turning to `CCNC(=O)C1CCCN(C(=O)c2cc(F)ccc2C)CC1` (stereo not drawn), the activity (quench increase) was 10% (active).

In the case of `CCCNC(=O)N1[C@H](CO)[C@@H]2c3ccccc3N(C(=O)C3CCOCC3)C[C@@H]21`, the activity (quench increase) was 2.24%.

Turning to `COc1ccc(NC(=O)N(C)C[C@@H]2OCCCC[C@@H](C)Oc3ccc(NS(=O)(=O)c4cn(C)cn4)cc3C(=O)N([C@@H](C)CO)C[C@H]2C)cc1`, the activity (quench increase) was 0.433%.

`Cn1cc(C(=O)c2ccc(Cl)cc2Cl)cc1C(=O)NN`: the activity (quench increase) was -2.38%.

Regarding `CC(C)(C)c1cc(C(=O)NN)n(Cc2ccc(Cl)cc2Cl)n1`, the activity (quench increase) is 8.63% (active).

For the molecule `CC(C)(C)NC(=O)NC(=O)COC(=O)Cc1ccc(Cl)cc1Cl`, the activity (quench increase) was 1.27%.

As for `C[C@H]1CN([C@@H](C)CO)C(=O)c2cc(C#CC(C)(C)O)cnc2O[C@H]1CN(C)C(=O)CC1CC1`, the activity (quench increase) is 0.266%.

For `COc1ccc(CN(C)C[C@@H]2OCCCC[C@@H](C)Oc3ccc(NC(=O)Nc4ccc(OC)cc4)cc3C(=O)N([C@@H](C)CO)C[C@@H]2C)cc1`, the activity (quench increase) was -0.139%.

In the case of `COc1cc(OC)cc(C(=O)N[C@H](C(=O)Nc2nc3ccccc3[nH]2)C(C)C)c1`, the activity (quench increase) was 13.5% (active).

`CCN(CC)CCCNC(=O)c1cc2c(=O)[nH]c3ccc(C)cc3c2s1`: the activity (quench increase) was 4.04%.

`C[C@H]1CN([C@@H](C)CO)C(=O)c2cc(/C=C/c3ccccc3)cnc2O[C@@H]1CN(C)C(=O)c1ccc(F)cc1`: the activity (quench increase) is -2.58%.

For the molecule `Cc1ccc(S(=O)(=O)Nc2cccc3c2O[C@@H](CN(C)S(=O)(=O)c2ccc(C)cc2)[C@H](C)CN([C@@H](C)CO)C3=O)cc1`, the activity (quench increase) was -1.75%.

Consider `CO[C@H]1CN(C)C(=O)c2cc(NC(C)=O)ccc2OC[C@H](C)N(C(=O)C2CC2)C[C@H]1C`, for which the activity (quench increase) is 4.09%.

For the molecule `CC(C)NC(=O)Nc1ccc2c(c1)C(=O)N([C@H](C)CO)C[C@H](C)[C@H](CN(C)C(=O)CCC(F)(F)F)OCCCC[C@H](C)O2`, the activity (quench increase) is 0.243%.

Take `NC(=O)c1ncn([C@@H]2O[C@H](C(=O)O)[C@@H](O)[C@H]2O)n1`: the activity (quench increase) is 2.03%.

For the molecule `C[C@H]1CN([C@@H](C)CO)C(=O)c2cccc(NC(=O)Nc3ccc(C(F)(F)F)cc3)c2O[C@H]1CN(C)C(=O)NC1CCCCC1`, the activity (quench increase) is 8.85% (active).

Take `COc1cccc(NC(=O)COc2cc(C)cc3oc(=O)cc(C)c23)c1`: the activity (quench increase) was 2.8%.

Turning to `Cc1cc(-c2ccc(C)c(S(=O)(=O)NCCCN(Cc3ccccc3)C(C)C)c2)on1`, the activity (quench increase) is 0.63%.

In the case of `O=C1c2ccccc2C(=O)N1CCC#Cc1ccc2cc(C3(O)CCCCC3)oc(=O)c2c1`, the activity (quench increase) is 4.94%.

As for `CO[C@H]1CN(C)C(=O)c2ccc(NS(=O)(=O)c3ccccc3C)cc2OC[C@H](C)NC[C@H]1C`, the activity (quench increase) was -0.483%.

In the case of `COc1ccc2c(C)c(CCC(=O)NC3CC3)c(=O)oc2c1C`, the activity (quench increase) was 2.05%.

On to `CO[C@@H]1CN(C)C(=O)c2ccc(NS(=O)(=O)c3cccc(Cl)c3)cc2OC[C@H](C)NC[C@H]1C`, for which the activity (quench increase) is -1.91%.

For `C[C@@H]1CN([C@@H](C)CO)S(=O)(=O)c2ccc(C#Cc3ccc(F)cc3)cc2O[C@H]1CN(C)C(=O)c1ccccn1`, the activity (quench increase) is 9.03% (active).

As to `Cc1cccc(C(=O)NCC(=O)OCC(=O)N(C)CC(=O)Nc2ccccc2Cl)c1`, the activity (quench increase) was 16.8% (active).

For `NC(=O)CC(NC(=O)Cc1ccc(Br)cc1)c1ccc(NC2CC3CCC2C3)c([N+](=O)[O-])c1` (stereo not drawn), the activity (quench increase) is 10.1% (active).

As to `CCOc1ccc(NC(=O)c2ccc(NC(=O)COC(=O)c3ccc(NC(=O)CC#N)cc3)cc2)cc1`, the activity (quench increase) is -1.21%.

Consider `Cc1noc(C)c1NC(=O)Nc1ccc2c(c1)CC(=O)N([C@@H](C)CO)C[C@H](C)[C@@H](CN(C)CC1CCCCC1)O2`, for which the activity (quench increase) is 0.161%.

As to `CCOC(=O)N1CCN(S(=O)(=O)c2ccc3c(c2)C(C)C(=O)N3)CC1` (stereo not drawn), the activity (quench increase) was 8.05% (active).

As to `COc1cccc(-c2cnc3c(NC(C)=O)cc(-c4cc(F)ccc4OC)cn23)c1`, the activity (quench increase) is 9.31% (active).

On to `COc1ccc(NC(=O)Nc2ccc3c(c2)[C@H]2C[C@H](CC(=O)NC4CCCC4)O[C@H](CO)[C@H]2O3)cc1`, for which the activity (quench increase) is 2.1%.

For `CS(=O)(=O)Nc1ccc2c(c1)[C@H]1C[C@H](CC(=O)NCc3ccc(Oc4ccccc4)cc3)O[C@H](CO)[C@H]1O2`, the activity (quench increase) is 4.1%.

Regarding `Cc1cccc(S(=O)(=O)N2C[C@@H]3[C@H](c4ccccc42)[C@H](CO)N3CC2CCOCC2)c1`, the activity (quench increase) was -1%.

`COc1ccc(C#Cc2ccc3c(c2)O[C@@H](CN(C)C(=O)Nc2cccc(OC)c2)[C@H](C)CN([C@H](C)CO)S3(=O)=O)cc1`: the activity (quench increase) was 9.4% (active).

As to `O=C(NCC[C@H]1CC[C@H](NC(=O)C2CC2)[C@@H](CO)O1)c1ccc(F)cc1`, the activity (quench increase) is 1.43%.

For `O=C(C1CCCC1)N1CC(=O)N2[C@H](C1)[C@@H](c1ccc(-c3ccccc3F)cc1)[C@@H]2CO`, the activity (quench increase) was -2.35%.

For the molecule `COc1ccc(-c2cc(C(=O)N/N=C/c3cccnc3)c3ccccc3n2)c(OC)c1`, the activity (quench increase) was -13%.

For `CCOc1ccccc1CNS(=O)(=O)c1cc(-c2cc(C)no2)ccc1C`, the activity (quench increase) is -0.998%.

With `COc1cccc(-c2ccc3c(c2)[C@H]2[C@H](CCN2C(=O)c2ccc(F)cc2)[C@@H](CO)N3)c1`, the activity (quench increase) was 1.42%.

As for `O=C(N[C@H]1CC[C@H](CCn2cc(-c3ccccc3F)nn2)O[C@@H]1CO)c1ccc2c(c1)OCO2`, the activity (quench increase) was -1.87%.

On to `C#Cc1cc(N2CCN(C(=O)c3ccoc3)CC2)n2nc(-c3cccc(Cl)c3)cc2n1`, for which the activity (quench increase) is 8.96% (active).

Regarding `C/C(=N\Nc1ccc(Cl)nn1)c1ccccc1O`, the activity (quench increase) was -2.03%.

Consider `Cc1cccc(C(=O)OCC(=O)NC(C)C2CC3CCC2C3)c1O` (stereo not drawn), for which the activity (quench increase) was 25.6% (active).

Turning to `NS(=O)(=O)c1ccc(NC(=S)Nc2ccc(Br)c(Cl)c2)cc1`, the activity (quench increase) was 1.17%.

In the case of `NC(=O)CC(NC(=O)Cc1cccc2ccccc12)c1ccc(NCc2cc(F)ccc2F)c([N+](=O)[O-])c1` (stereo not drawn), the activity (quench increase) was 0.166%.

As for `COc1ccc(C(C)(O)c2nc(-c3ccc(C)c(C)c3)cs2)cc1` (stereo not drawn), the activity (quench increase) is 0.543%.

As for `C[C@H]1CN([C@@H](C)CO)C(=O)c2cccc(NS(=O)(=O)c3cccs3)c2O[C@H]1CN(C)Cc1ccc(C(=O)Nc2ccccc2N)cc1`, the activity (quench increase) is 0.531%.

Turning to `CCOC(=O)C1CSCCS(=O)(=O)N1Cc1ccc(Cl)cc1` (stereo not drawn), the activity (quench increase) was -1.25%.

Regarding `CCOc1ccc(NC(=O)CCNC(=O)c2ccc(Br)cc2)cc1`, the activity (quench increase) was -1.36%.

Consider `CN(CC(=O)Nc1ccccc1Cl)C(=O)COc1cccc2c1OC(C)(C)C2`, for which the activity (quench increase) is -5.27%.

On to `O=C(C[C@H]1C=C[C@@H](NC(=O)NC2CCCCC2)[C@@H](CO)O1)NCc1ccc(Cl)cc1`, for which the activity (quench increase) is 0.0755%.

On to `Cc1ccccc1-c1ccc2c(c1)O[C@H](CN(C)C)[C@@H](C)CN([C@H](C)CO)S2(=O)=O`, for which the activity (quench increase) is 0.748%.

For the molecule `COc1ccc(-c2c(C)cc3oc(=O)cc(-c4ccccc4)c3c2C)cc1F`, the activity (quench increase) was 3.75%.

Take `COc1cc(OC)cc(C(=O)NC(C(=O)N2CCC2)C(C)C)c1` (stereo not drawn): the activity (quench increase) was 1.12%.

Consider `CC(=O)N(C)C[C@H]1Oc2ncc(-c3cccc(F)c3)cc2C(=O)N([C@@H](C)CO)C[C@H]1C`, for which the activity (quench increase) is -3.71%.

In the case of `CC(C)(C)C(=O)OCc1nc(-c2ccc(O)c(O)c2)cs1`, the activity (quench increase) was 8.8% (active).

In the case of `O=C(c1ccccc1)N1CCN(c2cc(-c3ccccc3)nc3cc(-c4cccc(Cl)c4)nn23)CC1`, the activity (quench increase) is -2.01%.
